This is one part of a sample in which hits are shown more often than they occur.
ST2 inh – blocks human ST2 binding to IL-33 | Q01638 | AlphaLISA ST2-Fc/biotin-IL-33 interaction, 1 h | inhibition, % for hits at 17 µM | actives 2.3% (n = 78,000); in the data active means inhibition above about 30%
Target sequence (Q01638 whole entry, looked up): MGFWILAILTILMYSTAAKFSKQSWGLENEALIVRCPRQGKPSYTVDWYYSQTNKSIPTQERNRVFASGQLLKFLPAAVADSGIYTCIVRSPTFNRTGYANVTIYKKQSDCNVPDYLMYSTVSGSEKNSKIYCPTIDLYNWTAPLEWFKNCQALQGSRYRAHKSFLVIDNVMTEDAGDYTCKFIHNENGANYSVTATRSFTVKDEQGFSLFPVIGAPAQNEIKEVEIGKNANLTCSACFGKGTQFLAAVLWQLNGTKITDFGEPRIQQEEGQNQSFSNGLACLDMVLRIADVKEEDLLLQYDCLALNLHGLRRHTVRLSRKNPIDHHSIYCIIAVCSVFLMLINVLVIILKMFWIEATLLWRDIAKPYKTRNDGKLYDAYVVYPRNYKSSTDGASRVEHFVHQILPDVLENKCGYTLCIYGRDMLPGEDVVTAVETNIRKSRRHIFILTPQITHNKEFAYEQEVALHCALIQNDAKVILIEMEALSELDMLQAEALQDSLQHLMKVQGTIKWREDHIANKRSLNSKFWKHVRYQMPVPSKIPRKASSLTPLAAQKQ
Numbers stand for hits; 0 = inactive; ! = not confirmed by another sample.

SMILES	ST2 inh
O=C(Nc1ccc(Br)cn1)c1ccc(Cl)cc1Cl	0
Cc1ccccc1-n1c(O)c(C=Nc2ccccc2)c2ccccc2c1=O	47%
CN(C)c1ccc(/C=C/c2nc3ccc(I)cc3c(=O)n2C)cc1	42%
CC(C)C(NS(=O)(=O)c1cccs1)C(=O)Nc1ccc(Br)cc1 (stereo not given)	0
CN(C)c1nc2c(c(=O)n(C)c(=O)n2C)n1Cc1ccc(F)cc1	0
COc1ccccc1C1Nc2ccc(C(=O)c3ccccc3)cc2NC2=C1C(=O)CC(C)(C)C2 (stereo not given)	31.0%
OCc1ccc(CN2CCCCC2CN2CCOCC2)o1 (stereo not given)	0
COc1ccc(/C=C2\N=C(c3ccccc3Br)OC2=O)c(OC)c1OC	0
COc1cc(F)ccc1-c1ccc(Cn2ccnc2)cn1	0
COc1cc(C2Oc3nc(SC)nnc3-c3ccccc3N2C(C)=O)cc(OC)c1OC (stereo not given)	0
Cc1cc(N2C(=O)c3cccc([N+](=O)[O-])c3C2=O)no1	0
CCCc1nc2ccccc2n1CC(O)COc1ccc(Br)cc1 (stereo not given)	0
COc1cc(C(=O)Nc2ccc3c(c2)OCO3)cc(OC)c1OC	0
Nc1ncnc(N(CCO)Cc2ccccc2)c1[N+](=O)[O-]	0
COc1ccc(C=C2c3cc([N+](=O)[O-])cc([N+](=O)[O-])c3-c3c2cc([N+](=O)[O-])cc3[N+](=O)[O-])cc1	51.0%
O=C(NCc1ccco1)NC1CC(=O)N(C2Cc3ccccc3C2)C1 (stereo not given)	0
COc1ccc(-c2csc(NC(=O)c3cc(=O)c4ccccc4o3)n2)cc1	0
COc1ccc(CN2CCC(N3CCCC(C(=O)N4CCCC4)C3)CC2)cc1 (stereo not given)	0
COCc1c(C(=O)N[C@@H]2C[C@@H](C(=O)OC)N(C)C2)noc1C	0
CC(C)c1noc(CN2CCCC3(C2)C(=O)Nc2ccccc23)n1 (stereo not given)	0
Cc1ccc(S(=O)(=O)N(CC(=O)Nc2ccc(S(N)(=O)=O)cc2)C2CCCCC2)cc1	0
CCCN(CCC)S(=O)(=O)c1ccc2c(c1)NC(=O)CC(=O)N2	0
CC(=O)Nc1ccc(S(=O)(=O)Nc2ccc(I)cc2)cc1	0
OC(COc1ccc(C2C=CCC2)cc1)CN1CCCCC1 (stereo not given)	52%
O=C(CN1C(=O)CC(c2ccco2)Sc2ccccc21)Nc1ccc(F)cc1 (stereo not given)	0
SMILES	ST2 inh
CC(C(=O)NCc1ccc(Cl)cc1Cl)N(c1ccccc1)S(C)(=O)=O (stereo not given)	0
CCN(CC)c1ccc(N=Cc2ccccc2O)cc1	79.0%
CCC(C)NC(=O)c1noc2c1CCCC2 (stereo not given)	0
O=C1c2ccc([N+](=O)[O-])cc2C(=O)N1CN1CCCCC1	0
C[C@H]1[C@@H]2[C@@H](O)[C@H]([C@H](C)C(=O)NC3CC3)CC[C@@]2(C)CC[C@@H]1NC(=O)c1cncnc1	0
CN(C)c1ccc(/C=C2\c3cc([N+](=O)[O-])ccc3-c3c2cc([N+](=O)[O-])cc3[N+](=O)[O-])cc1	0
O=[N+]([O-])c1cccc(-c2noc([C@@H]3C[C@@H](O)CN3Cc3cccs3)n2)c1	61%
COc1ccc(OCCCN2CCCCCC2)cc1	43%
O=C(CN1C(=O)C(=O)c2ccccc21)c1ccccc1	0
Cc1ccc(C(=O)Nc2nc(-c3ccc(F)cc3)cs2)o1	0
Cc1sc(N=Cc2ccc(Br)cc2)c(C#N)c1C	55%
COc1ccc(C2=NN3C(C2)c2ccccc2OC3c2ccco2)cc1 (stereo not given)	0
O=C(CSc1nc2ccccc2o1)Nc1ccccc1	0
CCc1c(C)c(C#N)c2nc3ccccc3n2c1NCCOC	0
COc1ccc(OCC(O)Cn2c(N3CCOCC3)nc3c2c(=O)[nH]c(=O)n3C)cc1 (stereo not given)	0
CN1CCc2c(sc3c2C(=O)NC(c2cccc(Cl)c2Cl)N3)C1 (stereo not given)	0
CCOC(=O)C(C)Sc1nc2c(c(=O)n1-c1ccc(C)cc1)SCC2 (stereo not given)	0
CN1CCC(Cn2ccnc2-c2ccccc2C(=O)O)(c2ccccc2)CC1	0
Cc1nc2c(c(=O)n1C)CCN(C(=O)C1CCOC(C)(C)C1)CC2 (stereo not given)	31%
CC(C(=O)N1CCN(c2cccc(Cl)c2)CC1)N1C(=O)c2ccccc2C1=O (stereo not given)	0
O=C(C1=CCCC1)N1CCCC(Nc2ccc3c(c2)OCCO3)C1 (stereo not given)	0
COCCNc1nc2c(c(=O)n(C)c(=O)n2C)n1Cc1c(Cl)cccc1Cl	0
CCCCOc1cccc(C(=O)Nc2ccccc2I)c1	0
O=C(Nc1ccccc1[N+](=O)[O-])C1=NN=CC1[N+](=O)[O-] (stereo not given)	0
Cc1ccc(C(=O)Nc2ccccc2NC(=O)c2ccc(C)o2)o1	0
SMILES	ST2 inh
CC(=O)N1N=C(c2ccc(C)cc2)CC1c1ccc(Cl)cc1 (stereo not given)	0
CCC(C)NC(=O)c1ccc(Cl)cc1Cl (stereo not given)	0
COc1ccc(S(=O)(=O)N=C2C=C(Nc3ccccc3OC)C(=O)c3ccccc32)cc1	94.0%
CCOc1ccc(-c2csc(-c3cc4cccc(OC)c4oc3=O)n2)cc1	0
CCC(C)OC(=O)C1=C(C)NC2=C(C(=O)C(C(=O)OC)C(C)C2)C1c1cccc(O)c1 (stereo not given)	0
CC(C)c1ccc(N2C(=O)C3C4C=CC(C4)C3C2=O)cc1 (stereo not given)	0
COc1ccc(-c2cc(-c3ccccc3)nc(Br)c2C#N)cc1	0
CCCN1C(=O)/C(=C2\SC(N)=NC2=O)c2cc(Br)ccc21	33%
Clc1nc(NCc2ccccc2)nc(NCc2ccccc2)n1	0
CC(=O)N(CN1C(=O)c2ccc(Br)cc2C1=O)c1cccc(C(=O)O)c1	45%
CC(C)C(=O)Nc1ccc2oc(-c3ccncc3)nc2c1	0
CCOC(=O)c1cc(-c2ccc(Br)cc2)no1	0
O=C(Nc1ccc(N2CCOCC2)cc1)c1ccccc1	0
Cc1ccccc1NCCNc1ccccc1C	34.0%
COc1ccc(S(=O)(=O)N2CCC(C(=O)N3CCC(Cc4ccccc4)CC3)CC2)cc1	0
COc1cc(NCCNC(=O)c2ccncc2)ncn1	0
COc1ccc(C(=O)CSc2n[nH]c(C)n2)cc1C	0
N#C/C(=C\Nc1cccc(C(F)(F)F)c1)c1nc(-c2cc3ccccc3oc2=O)cs1	0
C=CCOc1nc2c(c(=O)n(Cc3ccc(Br)cc3)c(=O)n2C)n1C	39.0%
COc1ccccc1/C=C1\C(=O)N(c2ccc(Cl)cc2Cl)N=C1C	0
CCCCN1C(=O)S/C(=C\c2cc(C)n(C)c2C)C1=O	39.0%
COc1ccc(Nc2ncnc(N)c2[N+](=O)[O-])cc1OC	0
Cc1nn(-c2ccccc2)c2c1C(c1cccc([N+](=O)[O-])c1)C(C#N)=C(N)O2 (stereo not given)	0
COCCCNC(=O)CN1C(=O)/C(=C\c2ccc(C(F)(F)F)cc2)Sc2ccccc21	0
Cc1nc2ccccc2c2c1C(=O)N(Cc1cccnc1)C2=O	0
SMILES	ST2 inh
O=c1cc(-c2ccccc2)c2ccc(O)cc2o1	0
[O-][n+]1c2ccccc2[n+]([O-])c2cc(O)ccc21	35.0%
COc1cc2c(C(=O)NC3CCCCC3)cn(C)c(=O)c2cc1OC	0
CCOC(=O)c1cc2c(ccc3oc4c(c32)CCCC4)oc1=O	0
CC1=NN(c2cccc(F)c2)C(=O)/C1=C/c1ccc(N(C)C)cc1	0
Cn1ccnc1C(O)C1CCN(C(=O)CCc2c[nH]c3ccccc23)CC1 (stereo not given)	0
COc1ccc(OC)c(/C=C2\C(=O)N(c3ccc(Cl)c(C(=O)O)c3)N=C2C)c1	0
